# A selection: hits, their analogues and other compounds. The true share with any hit is near 4.7%.
# D1 potentiator: enhances dopamine response at the human D1 receptor; P21728; HEK293 TREx D1 cells, calcium flux, dopamine EC20 potentiation; potentiation, % at 10 µM; hit rate 0.036% among 360,000; in the data active means potentiation above about 30%; further: 0% is about no effect
# Target sequence (P21728 whole entry, looked up): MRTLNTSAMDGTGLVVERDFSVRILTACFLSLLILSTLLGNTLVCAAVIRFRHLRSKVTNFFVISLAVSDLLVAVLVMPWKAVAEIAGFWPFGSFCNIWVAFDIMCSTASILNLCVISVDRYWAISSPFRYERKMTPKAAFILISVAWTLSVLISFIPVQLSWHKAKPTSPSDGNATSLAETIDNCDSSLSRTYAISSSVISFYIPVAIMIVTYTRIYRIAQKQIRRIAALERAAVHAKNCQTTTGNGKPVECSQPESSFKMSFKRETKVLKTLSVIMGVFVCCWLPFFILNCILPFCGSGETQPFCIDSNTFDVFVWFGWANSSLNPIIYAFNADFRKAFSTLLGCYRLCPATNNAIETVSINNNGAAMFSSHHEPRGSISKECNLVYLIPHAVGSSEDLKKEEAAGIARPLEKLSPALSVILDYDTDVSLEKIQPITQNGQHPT
# D1 ag: human D1 receptor agonism | HEK293 T-REx D1 cells, calcium flux, agonist mode | hit rate 1% among 360,000 | activation, % at 2 µM; further: 0% is about no effect
#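 Tetracycline-induced HEK293 TREx D1 cells, force-coupled to calcium signalling, were dye-loaded with a no-wash calcium kit. Compound was pin-added after a 10 s baseline. Fluorescence was read kinetically at 1 cycle/s for 180 s, with calcium rises flagged as agonism.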
# TRHR agonist: agonists of human TRH receptor; activation, % at 2 µM; hit rate 0.18% among 360,000; TRHR cells, calcium flux fluo-8, FDSS agonist mode; further: 0% is about no effect
#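 Agonist-mode FDSS calcium read (Ex 480/Em 530, 1 s cycles) in 1536-well TRHR cells with fluo-8 dye, after 10-cycle baseline and 23 nL compound addition; TRH at EC20 (10 nM final) added afterwards for the enhancer phase.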
# D1 antag: blocks dopamine activation of the human D1 receptor. P21728. HEK293 TREx D1 cells, calcium flux, dopamine EC80; stronger effect = lower value. activity change, negative = inhibition, % at 10 µM. hit rate 3.2% among 360,000; in the data active means activity change below about -30%; further: on the % scale 0 is the no-effect control and ±100 the full control effect
#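 Kinetic fluorescence of a calcium dye serves as the read-out. D1-expressing Hek293 Trex cells, induced overnight at 30 C, are exposed to compound for 180 s before an EC80 dopamine addition, then read 180 s further.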
# TRHR PAM: allosteric enhancers of human TRH receptor; TRHR cells, fluo-8 calcium fluorescence, EC20 TRH enhancement; hit rate 0.66% among 360,000; AID 493056; P34981; enhancement, % at 2 µM; in the data active means enhancement above about 30%; further: 0% is about no effect
#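 TRHR-expressing cells loaded with fluo-8 calcium dye were read kinetically (ex 480/em 530) during compound addition, then stimulated with an EC20 of TRH (10 nM final). Enhancement of the Gq-mediated intracellular calcium response was scored.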
# Starred values were filed as active, the others as inactive; . = no result shown. Unless noted, no stated cut-off is given here; in the data, active means activation above about 30%; inactive means the rest.
SMILES,D1 potentiator,D1 ag,TRHR agonist,D1 antag,TRHR PAM
CCOc1ccc(NC(=O)CCS(=O)(=O)c2ccc3nc(C)sc3c2)cc1,-4.1,2.4,0.0,0.3,-4.4
COc1ccccc1NS(=O)(=O)c1cccc(C(=O)N/N=C/c2c(CO)cnc(C)c2O)c1,-7.0,12.6,15.9,-30.5*,-3.3
C=CCc1cc(Cl)ccc1OC(=O)Nc1cccc(Cl)c1,-3.0,13.9,0.0,-55.2*,-4.8
Cc1cccc(NC(=S)NCc2ccc3c(c2)OCO3)c1C,0.4,-0.7,0.1,3.6,1.1
Cn1c2cc(Br)sc2c2cnn(Cc3ccc(F)cc3)c(=O)c21,-3.7,-1.5,0.1,8.1,-0.2
COc1ccc(C(=O)NCc2ccncc2)cc1S(=O)(=O)N1CCOCC1,.,3.6,-0.1,-48.5*,-4.9
O=C(Cc1ccccc1F)Nc1nc(-c2cccs2)cs1,-6.5,5.9,-0.2,13.3,2.1
CCNC(=O)c1ccc(NS(=O)(=O)c2ccc3[nH]c(=O)[nH]c3c2)cc1,-7.0,5.2,3.3,-40.6*,2.4
COc1cc(CNCCO)cc(Cl)c1OCc1ccc(Cl)cc1Cl,7.9,154.3*,12.0,-2.9,10.8
CSc1ccc(C2NC(=O)CCC2[N+](=O)[O-])cc1 (stereo unspecified),-1.8,1.3,0.1,-32.8*,3.5
Cc1cccc2cc(C#N)c(SCC(=O)NCc3cccs3)nc12,-2.1,4.3,0.6,9.3,1.6
Cc1cccc(C(=O)NNC(=O)c2c(O)c3ccccc3n(C)c2=O)c1,0.2,17.3,-1.0,2.3,37.4*
O=C(/C=C/c1ccccc1)NC(NC(=S)Nc1ccc(Cl)cc1)C(Cl)(Cl)Cl (stereo unspecified),-2.8,5.7,0.6,-3.2,-0.6
COc1ccc(OC)c(N/C(N)=N/c2nc(C)cc(C)n2)c1,-7.3,3.0,0.7,-25.6,2.6
Cc1ccc(Nc2nc(N3CCOCC3)c3ccccc3n2)cc1,-12.7,1.2,-0.4,-59.7*,3.7
CC(C)CCNCC(O)CON=C1c2ccccc2-c2ccccc21 (stereo unspecified),3.9,49.6*,-0.6,8.1,4.6
Cc1nc(NC(=O)c2ccccc2)sc1C1(C)CC(c2ccccc2F)=NO1 (stereo unspecified),-1.7,1.5,0.1,-32.8*,-0.1
O=C(NCCCc1nc2ccccc2n1Cc1ccc(Cl)cc1)C1CCCCC1,-1.6,9.9,-0.7,6.4,-14.9
Cc1ccc(S(=O)(=O)NCc2csc(C)n2)cc1,3.0,-0.1,-0.5,1.4,-6.1
CCN(CCNC(=O)C1CCN(Cc2nc(-c3ccc(Cl)cc3)oc2C)CC1)c1ccccc1,-7.0,48.2*,1.4,-44.8*,-10.5
Cc1ccc(NC(=O)COC(=O)Cn2cnc3ccccc32)cc1S(=O)(=O)N(C)C,-2.6,-1.0,0.1,-84.9*,16.5
COc1cc2ccccc2cc1C(=O)Nc1ccc2oc(-c3ccc(F)cc3)nc2c1,-2.5,-0.1,1.9,-10.4,4.3
CCc1ccc2nc(SCC(=O)N(CC)CC)c(C#N)cc2c1,-8.2,1.0,-0.1,-45.6*,1.6
COc1cc(C=O)ccc1OCCOc1ccccc1[N+](=O)[O-],-4.0,5.5,1.1,-37.3*,13.9
CCn1cc(Cl)c(C(=O)Nc2ccc3c(c2)OCCO3)n1,-2.4,2.3,-0.1,1.9,37.5*
SMILES,D1 potentiator,D1 ag,TRHR agonist,D1 antag,TRHR PAM
O=S(=O)(NC1CCN(S(=O)(=O)c2c(F)cccc2F)CC1)c1ccc2c(c1)OCCO2,-4.0,4.9,1.8,-13.2,1.7
COc1ccccc1NS(=O)(=O)c1cc(NC(C)=O)ccc1N1CCCCC1,6.5,3.8,1.6,11.3,-1.9
CCc1ccc(-c2nc(CN3CCC(C(=O)NCc4ccc(F)cc4)CC3)c(C)o2)cc1,1.7,33.3*,1.6,-9.8,23.1
CC(C)C(=O)Nc1ccc(Sc2ccc(F)cc2)cc1,-9.7,11.2,0.5,-50.4*,-2.7
COc1cc(/C=C/C(=O)NCc2cccnc2)cc(OC)c1OC,-3.1,3.0,0.1,-15.4,1.1
Cc1c(Cl)cccc1-n1c(SCC(=O)NCc2ccccc2)nc2n[nH]c(C)c2c1=N,2.1,1.4,-0.7,2.9,42.2*
Cc1cc2c(s1)c1cnn(Cc3ccc(Cl)c(F)c3)c(=O)c1n2C,3.9,5.2,-0.4,-2.1,3.2
CC(=O)N1CCc2c(sc3c2c(=O)n(-c2ccc(F)cc2)c(=O)n3Cc2ccc(C#N)cc2)C1,3.8,-1.2,-0.3,-6.4,1.2
CC(Oc1ccccc1)C(=O)OCC(=O)Nc1sccc1C(N)=O (stereo unspecified),-2.8,13.5,0.0,-34.2*,-1.1
CCc1ccc(C(=O)c2cn(CC(=O)NCc3ccc(C)cc3)c3nc(C)ccc3c2=O)cc1,-1.6,0.6,-0.5,18.7,-0.1
COCCN(C(=O)C1=COCCO1)c1c(N)n(Cc2ccccc2)c(=O)[nH]c1=O,-5.3,1.5,0.4,-4.8,-1.4
N#C/C(=C\c1cccnc1)C(=O)Nc1ccc(Cl)cc1,-3.4,7.4,-0.6,-31.0*,2.8
O=C(NCc1ccco1)c1csc2c1CCCCC2,0.4,1.4,-0.6,-32.7*,-3.9
CCN(C(=O)c1cc2c(=O)oc3ccc(C)cc3c2s1)c1cc(OC)ccc1OC,-2.9,5.8,0.6,15.4,17.2
COc1ccc(C)cc1Nc1n[n+](-c2ccccc2)c(-c2ccc(OC)c(OC)c2OC)s1,-18.2,1.1,-0.7,-37.4*,-5.8
CCN(CC)C(=O)CC(c1ccc2c(c1)OCO2)c1c(OC)cc(OC)c2ccc(=O)oc12 (stereo unspecified),-6.1,0.5,-0.4,-37.7*,-0.9
CCOC(=O)c1ccc(CN(Cc2ccc(Cl)cc2Cl)S(=O)(=O)c2ccc(F)c(C)c2)cc1,0.3,44.5*,4.0,-31.7*,-6.3
CCOc1ccc(N(C(=O)c2ccc(OC)cc2)S(=O)(=O)c2ccc3c(c2)n(C)c(=O)n3C)cc1,1.8,0.5,0.6,0.6,7.6
Cc1cc(Cl)cc(Cl)c1OCCN1CCCC1,-0.2,3.2,0.3,-31.0*,7.5
Cc1nn(-c2ccccc2)c(C)c1/C=N/NC(=O)CSc1nnc(SCc2ccccc2Cl)s1,2.0,7.6,0.7,-3.7,10.3
Cc1ccc2oc(-c3ccc(C)c(NC(=O)/C=C/c4ccc(Cl)cc4)c3)nc2c1,-0.2,-0.6,0.7,8.0,5.0
CCOC(=O)[C@H]1[C@H]2COc3ccc(OC)cc3[C@@H]2N2C(=O)CN(C)C(=O)[C@@]12C,-4.9,1.1,-0.1,.,-6.0
CCCc1ccc(S(=O)(=O)N2CCC(Oc3ccc(-n4cnnn4)cc3)CC2)cc1,-0.1,5.6,3.0,-7.0,3.3
C=CCn1c(N2CCN(c3ccc(OC)cc3)CC2)nc2c1c(=O)n(C)c(=O)n2C,-5.7,15.3,-0.4,-37.6*,1.8
O=C(CN1CCN(Cc2ccccc2F)C1=O)NCCc1ccc(Cl)cc1,.,2.3,-0.3,-8.8,-2.5
COc1ccc(C(=O)NCCNc2ccc([N+](=O)[O-])cc2)cc1,-3.5,-2.6,-1.9,.,-0.4

# Assay outcomes from PubChem.
